Results filed as inconclusive are left out. Entries that show only a call come without a potency. Activity calls are given as the source filed them. Calls come from the whole dose curve; as a rule, active = well fitted activation curve with a large enough effect; inconclusive = small, poorly fitted or top-dose-only effect; inactive = no such curve, though single readings can be large or run the other way.
Potency is the fitted concentration of half-maximal effect.

The nature of the experiment: qHTS assay for re-activators of p53 using a Luc reporter: Hit Validation with no p53 Expressed. Conditions: p53-null cells, luciferase reporter counter-screen; series mostly up to 46.1 µM. The procedure, abridged:
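Without p53 expression, cells (1000/well, Opti-MEM + 10% FBS) were exposed 24 h at 37 deg C to compounds in a 1:5 series from 10 mM stock (top 46.1 µM in well). Luminescent signal read 10 min after Amplite addition; actives flag unspecific activation.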
Turning to `O=C(Nc1ccc(Cl)cc1Cl)c1ccc2c(c1)OCCO2`, the Potency entry is “inactive”. To `S=C(Nc1ccccc1)Nc1nc2ccccc2n1CCOc1ccc(Br)cc1` belongs “inactive”. With `COc1cccc(C(=O)Nc2ccc(NC(=O)C(C)(C)C)cn2)c1`, the Potency was 461 nM (active). To `C/C(=N\NC(=O)c1cccc(Br)c1)c1ccccn1` belongs “inactive”.

Turning to `Cc1ccc(/C=C2\SC(=S)N(CCCC(=O)Nc3nccs3)C2=O)cc1`, the Potency entry is “inactive”. As for `Cc1ccc(CNc2cc(C(=O)O)ccc2Cl)s1`, the Potency result is “inactive”.

For the compound `Cc1ccc2c(c1)CCCN2C(=O)Nc1ccc2c(c1)OCO2`, the Potency result was “inactive”. The value for `COc1ccc(C2SCCN2C(=S)Nc2ccc(Cl)cc2)cc1` (centres undefined) was “inactive”; that for `COc1ccc(N2COC3c4cccc5cccc(c45)C32)cc1` (centres undefined) was “inactive”. To `CNC(=S)N/N=C/c1cc(Br)cc(Br)c1O` belongs “inactive”; to `C=CCn1c(C)cc(C(=O)COC(=O)c2ccc(N)c([N+](=O)[O-])c2)c1C`, “inactive”. To `Cc1ccc(NC(=O)c2ccc3nc[nH]c3c2)cc1C` belongs “inactive”. As to `COCCn1c(SCC(=O)Nc2ccc(N3CCOCC3)cc2)nc2ccccc21`, the Potency result is “inactive”. To `O=C(NN=C1CCCCCC1)c1cccs1` belongs “inactive”.

In the case of `Cc1ccc(-c2noc(CN3CCC(C(N)=O)CC3)n2)cc1`, the Potency result was “inactive”. The value for `COc1cc(NC(=O)CN2C(=O)COc3ccc(S(=O)(=O)N4CCCC4)cc32)cc(OC)c1` was “inactive”. To `O=C(NC1CCCCC1)c1ccc(-c2ccccc2F)o1` belongs “inactive”; to `CC(OC(=O)c1cccc([N+](=O)[O-])c1)C(=O)N1CCc2ccccc21` (centres undefined), “inactive”; to `CCN1CCN(/C=N/c2nc3c(s2)CCCC3)CC1`, “inactive”. To `Cc1nn(-c2ccccc2)c(N)c1Sc1ccc([N+](=O)[O-])cc1` belongs “inactive”. `CCCN1C(=O)SC(CC(=O)Nc2ccccc2C)C1=O` (centres undefined): the Potency result is “inactive”.

For `CCc1ccc(N=c2c([N+](=O)[O-])nn(-c3ccccc3)n2O)cc1`, the Potency result was “inactive”.

In the case of `CN(C)c1ccc(NC(=O)CCCc2ccccc2)cc1`, the Potency result was “inactive”.

Regarding `Cc1ccc(S(=O)(=O)NCCOc2nc(N(C)C)nc(N3CCOCC3)n2)cc1`, the Potency result was “inactive”. To `C/C(=N\NC(=O)c1ccc(F)cc1)c1ccccn1` belongs “inactive”; to `O=C(Nc1nc2ccccc2s1)c1ccc2c(c1)OCO2`, “inactive”. To `Brc1ccccc1-c1nc(-c2ccccc2)no1` belongs “inactive”; to `C=CCOc1c(OC)cc(/C=N/Nc2cccc(C(=O)O)c2)c(Br)c1Br`, “inactive”; to `Cc1noc(C)c1C(=O)OCC(=O)N1CCc2ccccc21`, “inactive”. To `OC(COc1ccc2cc(Br)ccc2c1)CN1CCCC1` (centres undefined) belongs “inactive”. For the compound `O=c1sc(/C=N/Nc2ccccc2)c(Cl)n1Cc1ccccc1`, the Potency entry is “inactive”. The value for `Cc1ccc(C)c(Oc2cc(NC(=O)CCCn3nc(C)c([N+](=O)[O-])c3C)cc([N+](=O)[O-])c2)c1` was “inactive”; that for `Cc1cccnc1NC(=O)/C=C/c1ccc2c(c1)OCO2` was “inactive”. The value for `CCN(CC)c1ccc(CNc2ccc(Br)cn2)cc1` was “inactive”; that for `O=C(Nc1nc(-c2cccs2)cs1)c1ccc([N+](=O)[O-])o1` was “inactive”; that for `Cc1ccc(C2=CC(c3ccc(N(C)C)cc3)n3nnnc3N2)cc1` (centres undefined) was “inactive”. As for `CS(=O)(=O)c1ccc2nc(NC(=O)c3ccco3)sc2c1`, the Potency result is “inactive”. On to `CC(C)OC(=O)CCCCCN1C(=O)CSC1=S`, for which the Potency result is “inactive”. To `c1ccc(Oc2cc(-n3cncn3)ncn2)cc1` belongs “inactive”.
